About 2,000 (36%) of roughly 5,500 compounds were called active. Not shown: some 18% with an inconclusive outcome. No stated cut-off is given here; in the data, active means normalized growth mostly below about 0.91 (no sharp cut-off); inconclusive means no clear call, values can overlap the other calls; inactive means mostly above about 0.92. Some of the results follow.
Test: chemical genetic growth profiling, strain panel (AID 1159580);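 further: tested at 20 µM; growth read once vehicle control cultures reached saturation at 30 °C; 1 = growth at the plate median or of vehicle wells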
Conditions: growth OD

Measured: normalized growth

COc1cc(CNC(=O)CCCC/C=C/C(C)C)ccc1O
inactive: S. cerevisiae deletion strains, locus YJR043C, strain POL32, stronger effect = lower value 1 | S. cerevisiae deletion strains, locus YJR066W, strain TOR1, stronger effect = lower value 0.95 | S. cerevisiae deletion strains, locus YKL009W, strain mrt4, stronger effect = lower value 0.926 | S. cerevisiae deletion strains, locus YKL068W, stronger effect = lower value 1.01 | S. cerevisiae deletion strains, locus YKL085W, strain MDH1 (second series), stronger effect = lower value 1 | S. cerevisiae deletion strains, locus YKL085W, strain MDH1, stronger effect = lower value 1 | S. cerevisiae deletion strains, locus YKL160W, strain elf1, stronger effect = lower value 0.97 | S. cerevisiae deletion strains, locus YKL190W, strain CNB1, stronger effect = lower value 0.998 | S. cerevisiae deletion strains, locus YKR001C, strain vps1, stronger effect = lower value 0.997 | S. cerevisiae deletion strains, locus YKR026C, strain gcn3, stronger effect = lower value 0.97 | S. cerevisiae deletion strains, locus YKR091W, strain srl3, stronger effect = lower value 0.981 | S. cerevisiae deletion strains, locus YLL001W, strain dnm1, stronger effect = lower value 0.955 | S. cerevisiae deletion strains, locus YLL026W, stronger effect = lower value 0.987 | S. cerevisiae deletion strains, locus YLL041C, strain sdh2, stronger effect = lower value 0.987 | S. cerevisiae deletion strains, locus YLR027C, strain aat2, stronger effect = lower value 0.975 | S. cerevisiae deletion strains, locus YLR039C, strain RIC1, stronger effect = lower value 1.07 | S. cerevisiae deletion strains, locus YLR058C, strain SHM2, stronger effect = lower value 1.02 | S. cerevisiae deletion strains, locus YLR102C, strain apc9, stronger effect = lower value 0.986 | S. cerevisiae deletion strains, locus YLR113W, strain HOG1, stronger effect = lower value 1.02 | S. cerevisiae deletion strains, locus YLR221C, strain rsa3, stronger effect = lower value 0.978 | S. cerevisiae deletion strains, locus YLR258W, strain gsy2, stronger effect = lower value 0.986 | S. cerevisiae deletion strains, locus YLR262C, strain YPT6 (second series), stronger effect = lower value 0.966 | S. cerevisiae deletion strains, locus YLR262C, strain YPT6, stronger effect = lower value 1.11 | S. cerevisiae deletion strains, locus YLR268W, strain sec22, stronger effect = lower value 0.967 | S. cerevisiae deletion strains, locus YLR320W, strain mms22, stronger effect = lower value 0.995 | S. cerevisiae deletion strains, locus YLR330W, strain CHS5, stronger effect = lower value 1.02 | S. cerevisiae deletion strains, locus YLR342W, strain FKS1 (second series), stronger effect = lower value 1.02 | S. cerevisiae deletion strains, locus YLR342W, strain FKS1, stronger effect = lower value 0.978 | S. cerevisiae deletion strains, locus YLR357W, strain rsc2, stronger effect = lower value 1.03 | S. cerevisiae deletion strains, locus YLR370C, strain arc18, stronger effect = lower value 0.977 | S. cerevisiae deletion strains, locus YLR371W, strain rom2, stronger effect = lower value 1.01 | S. cerevisiae deletion strains, locus YLR384C, strain iki3, stronger effect = lower value 0.975 | S. cerevisiae deletion strains, locus YLR418C, strain cdc73, stronger effect = lower value 1 | S. cerevisiae deletion strains, locus YML016C, strain PPZ1, stronger effect = lower value 0.998 | S. cerevisiae deletion strains, locus YML032C, strain rad52, stronger effect = lower value 0.988 | S. cerevisiae deletion strains, locus YML120C, strain ndi1, stronger effect = lower value 0.984 | S. cerevisiae deletion strains, locus YML124C, strain tub3, stronger effect = lower value 0.986 | S. cerevisiae deletion strains, locus YMR058W, strain fet3, stronger effect = lower value 1 | S. cerevisiae deletion strains, locus YMR078C, strain ctf18, stronger effect = lower value 1 | S. cerevisiae deletion strains, locus YMR125W, strain sto1, stronger effect = lower value 1 | S. cerevisiae deletion strains, locus YMR129W, stronger effect = lower value 0.974 | S. cerevisiae deletion strains, locus YMR205C, strain PFK2, stronger effect = lower value 0.975 | S. cerevisiae deletion strains, locus YMR223W, strain ubp8, stronger effect = lower value 1 | S. cerevisiae deletion strains, locus YMR231W, strain pep5, stronger effect = lower value 1 | S. cerevisiae deletion strains, locus YMR307W, strain GAS1, stronger effect = lower value 1.04 | S. cerevisiae deletion strains, locus YNL067W, strain RPL9B, stronger effect = lower value 1 | S. cerevisiae deletion strains, locus YNL071W, strain lat1, stronger effect = lower value 0.979 | S. cerevisiae deletion strains, locus YNL183C, strain NPR1, stronger effect = lower value 0.96 | S. cerevisiae deletion strains, locus YNL209W, strain ssb2, stronger effect = lower value 1 | S. cerevisiae deletion strains, locus YNL233W, strain BNI4, stronger effect = lower value 0.995 | S. cerevisiae deletion strains, locus YNL248C, strain rpa49, stronger effect = lower value 0.926 | S. cerevisiae deletion strains, locus YNL250W, strain rad50, stronger effect = lower value 1.01 | S. cerevisiae deletion strains, locus YNL271C, strain bni1, stronger effect = lower value 0.984 | S. cerevisiae deletion strains, locus YNL298W, strain CLA4, stronger effect = lower value 0.992 | S. cerevisiae deletion strains, locus YNL307C, strain MCK1, stronger effect = lower value 0.988 | S. cerevisiae deletion strains, locus YNL322C, strain KRE1 (second series), stronger effect = lower value 0.98 | S. cerevisiae deletion strains, locus YNL322C, strain KRE1, stronger effect = lower value 1.01 | S. cerevisiae deletion strains, locus YNR049C, strain mso1, stronger effect = lower value 0.985 | S. cerevisiae deletion strains, locus YNR052C, strain pop2, stronger effect = lower value 0.985 | S. cerevisiae deletion strains, locus YOL012C, strain htz1 1.39 | S. cerevisiae deletion strains, locus YOL147C, strain pex11, stronger effect = lower value 0.973 | S. cerevisiae deletion strains, locus YOR001W, strain rrp6, stronger effect = lower value 0.956 | S. cerevisiae deletion strains, locus YOR061W, strain CKA2, stronger effect = lower value 1.02 | S. cerevisiae deletion strains, locus YOR069W, strain VPS5, stronger effect = lower value 1.01 | S. cerevisiae deletion strains, locus YOR070C, strain gyp1, stronger effect = lower value 0.99 | S. cerevisiae deletion strains, locus YOR080W, strain dia2, stronger effect = lower value 0.979 | S. cerevisiae deletion strains, locus YOR083W, strain WHI5, stronger effect = lower value 0.962 | S. cerevisiae deletion strains, locus YOR106W, strain vam3, stronger effect = lower value 0.967 | S. cerevisiae deletion strains, locus YOR136W, strain idh2, stronger effect = lower value 0.988 | S. cerevisiae deletion strains, locus YOR144C, strain elg1, stronger effect = lower value 0.996 | S. cerevisiae deletion strains, locus YOR184W, strain ser1, stronger effect = lower value 0.995 | S. cerevisiae deletion strains, locus YOR231W, strain MKK1, stronger effect = lower value 1.02 | S. cerevisiae deletion strains, locus YOR265W, strain rbl2, stronger effect = lower value 0.982 | S. cerevisiae deletion strains, locus YOR270C, strain vph1, stronger effect = lower value 1 | S. cerevisiae deletion strains, locus YOR290C, strain snf2, stronger effect = lower value 1 | S. cerevisiae deletion strains, locus YOR316C, strain cot1, stronger effect = lower value 0.987 | S. cerevisiae deletion strains, locus YPL051W, strain arl3, stronger effect = lower value 0.97 | S. cerevisiae deletion strains, locus YPL078C, strain atp4, stronger effect = lower value 0.974 | S. cerevisiae deletion strains, locus YPL106C, strain sse1, stronger effect = lower value 0.995 | S. cerevisiae deletion strains, locus YPL240C, strain hsp82, stronger effect = lower value 0.991 | S. cerevisiae deletion strains, locus YPL256C, strain CLN2, stronger effect = lower value 0.986 | S. cerevisiae deletion strains, locus YPR119W, strain clb2, stronger effect = lower value 0.994 | S. cerevisiae deletion strains, locus YPR141C, strain kar3, stronger effect = lower value 0.996 | S. cerevisiae deletion strains, locus YPR163C, strain tif3, stronger effect = lower value 0.981 | S. cerevisiae deletion strains, locus YPR167C, strain met16, stronger effect = lower value 1.01 | S. cerevisiae deletion strains, strain wtn01, stronger effect = lower value 0.963 | S. cerevisiae strains, strain wild type, stronger effect = lower value 1

— PubChem BioAssay AID1159580 (chemical genetic matrix, 2015)
